ST2 inh: inhibitors of human ST2 (IL1RL1) binding to IL-33, primary screen, biochemical, AlphaLISA. Interleukin-1 receptor-like 1 (Homo sapiens), Q01638. AlphaLISA ST2-Fc/biotin-IL-33 interaction, 1 h. inhibition, % for hits at 17 µM. 78,000 tested, 2.3% active; in the data active means inhibition above about 30%
Target sequence (Q01638 whole entry, looked up): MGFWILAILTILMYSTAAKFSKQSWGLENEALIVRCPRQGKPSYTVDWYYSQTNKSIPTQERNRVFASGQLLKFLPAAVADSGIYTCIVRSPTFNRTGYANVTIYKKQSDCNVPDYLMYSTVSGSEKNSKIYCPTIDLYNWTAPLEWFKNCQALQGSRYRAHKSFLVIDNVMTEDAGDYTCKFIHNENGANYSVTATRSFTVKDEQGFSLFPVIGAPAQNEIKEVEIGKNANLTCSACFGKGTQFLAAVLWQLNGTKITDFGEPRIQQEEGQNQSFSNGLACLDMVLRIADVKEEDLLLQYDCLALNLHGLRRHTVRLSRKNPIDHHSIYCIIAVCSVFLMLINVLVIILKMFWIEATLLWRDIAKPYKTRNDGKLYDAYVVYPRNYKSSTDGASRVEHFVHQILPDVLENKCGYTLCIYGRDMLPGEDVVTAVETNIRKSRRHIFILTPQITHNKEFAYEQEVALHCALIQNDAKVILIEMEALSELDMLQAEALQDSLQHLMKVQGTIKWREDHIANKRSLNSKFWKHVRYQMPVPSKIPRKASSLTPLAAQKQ
Starred values were filed as active, the others as inactive; i = inactive; ! = not confirmed by another sample. This is one part of a sample in which hits are shown more often than they occur.

SMILES | ST2 inh
COc1ccccc1/C=C/C1=NC(=C\c2ccccc2)/C(=O)O1 | 38%*
CC1=C(C(=O)OCc2ccccc2)C(c2cccc(O)c2)NC(=O)N1 (stereo not drawn) | i
Cc1ccc(-n2c(SCC(=O)Nc3nccs3)nc3c(c2=O)SCC3)cc1 | i
CN1C[C@@H](NC(=O)CC(C)(C)CC(=O)O)C[C@H]1c1nc(-c2ccccn2)no1 | i
O=C1N=c2ccc(F)cc2=C1c1sc(Nc2ccc(F)cc2)nc1O | 48%*
Nc1ccc(Br)cn1 | i
COC(=O)c1cc2n(n1)CCN(C(=O)CN(C)Cc1ccncc1)C2 | i
CN(C)c1ccc(/C=c2\sc3nc4ccccc4n3c2=O)cc1 | i
COc1cc(Cl)c(C)cc1-n1ccnc1-c1cccnc1 | i
O=C(Nc1ccccc1C1CC1)c1ccc(Br)cc1 | i
COc1ccccc1NC(=O)c1ccc(F)cc1 | i
Cc1ccc(-n2c(=O)n(Cc3ccccc3)c3c(C(N)=O)nc(-c4cccc(F)c4F)nc32)cc1C | i
O=C1NC(=O)/C(=C\c2ccc(OCc3ccc(Br)cc3)c(Br)c2)N1 | i
O=C(CCCOc1ccccc1)N1CCN(c2ccc([N+](=O)[O-])cc2)CC1 | i
Cc1ccc(O)c(NC(=O)CCCn2nc([N+](=O)[O-])c(Cl)c2C)c1 | i
COc1ccccc1N1CCN(C(=O)CN(c2cccc([N+](=O)[O-])c2)S(C)(=O)=O)CC1 | i
CCN(C)c1ccc(/C=C2/C(=O)NN(c3ccc(Cl)c(Cl)c3)C2=O)cc1 | i
Cc1nc2ccc(NC(=O)N(C)C)cc2nc1C | i
Cc1ccc(OCC(=O)Nc2ccc(N3CCCC3)cc2)cc1C | 59%*
COc1ccc(-n2c(O)c(C=Nc3ccc(OC)c(OC)c3)c3ccccc3c2=O)cc1 | i
CCOc1ccc(C(=O)Nc2cccc(Cl)c2)cc1Br | i
O=C(CN1C(=O)/C(=C\c2cccc(Cl)c2)Sc2ccccc21)NCCN1CCCCCC1 | 43%*
Cc1nn(C(=O)c2cccnc2)c(C)c1Sc1ccc(Br)cc1 | i
O=C(CN1C(=O)C2CCCCN2C(=O)c2ccccc21)N1CCN(Cc2ccccc2)CC1 (stereo not drawn) | i
CC1=C[C@@H](CNC(=O)c2ccc(C#N)cc2)[C@H](C(C)C)C[C@H]1CC(=O)Nc1ccccn1 | 81%*
SMILES | ST2 inh
CCN(CC)c1ccc2cc(-c3nc4ccccc4s3)c(=O)oc2c1 | i
COc1ccccc1N1CCN([C@@H]2[C@H](O)[C@H](CO)O[C@@H]2CNS(=O)(=O)c2ccc(C)cc2)CC1 | 73%*
O=C1C(=Cc2ccc(-c3ccc(Cl)c([N+](=O)[O-])c3)o2)C(=O)c2ccccc21 | i
CCc1cccc(OCCOCCN2CCCC2)c1 | i
CC(=O)N1CCC(C(=O)N[C@H]2CCN3C(=O)N(c4cccc(C(F)(F)F)c4)C(=O)[C@@H]3C2)CC1 | i
CN(C)c1ccc(C(=O)N[C@H]2C[C@@H](c3nc(-c4ccccn4)no3)N(C)C2)cc1 | i
O=C(c1ccc2c(c1)ncn2C1CCCCC1)N1CCCC1 | i
Cc1ccc(-n2c(SC(C)c3ccccc3)nc3c(c2=O)SCC3)cc1 (stereo not drawn) | 31%*!
O=C(O)CCC(=O)N[C@H]1CCN2C(=O)c3cc(-c4ccccc4F)ccc3NC(=O)[C@H]12 | i
CC(C)OCC(O)Cn1c(Br)nc2c1c(=O)[nH]c(=O)n2C (stereo not drawn) | i
Cc1ccccc1NCC(=O)c1ccc([N+](=O)[O-])cc1 | 48%*
O=c1[nH]c2ccccc2n1C1=CCN(c2nccc(N3CCC(O)C3)n2)CC1 (stereo not drawn) | i
O=[N+]([O-])c1ccc(-c2nc(NC3CCCCC3)c3ccccc3n2)cc1 | i
Cc1ccc2nc(-c3cc(N=Cc4ccc([N+](=O)[O-])cc4)ccc3O)[nH]c2c1 | 38%*
COc1ccc(S(N)(=O)=O)cc1 | i
CC(C)c1cc(CN(C)C(=O)c2cc(Cn3cnc4ccccc43)[nH]n2)on1 | i
COc1ccc(CN2Cc3[nH]cnc3C[C@H]2C(=O)NC2CCCCC2)c2ccccc12 | i
CC1(C)O[C@@H]2[C@H](O1)[C@@H](CI)O[C@H]2n1cnc2c(=O)[nH]cnc21 | i
Cc1ccc(Nc2cc(C)nc(N3CCN(S(=O)(=O)c4c(C)cc(C)cc4C)CC3)n2)cc1 | i
Cc1c(C(=O)N2CCCCC2)sc2nc(-c3ccccc3)cn12 | i
COc1ccc(CNc2ccc3c(c2)ncn3C2CCCCC2)cc1OC | 33%*
COc1cc2c(cc1OC)CN(C1CCCN(C(=O)CSc3ccccc3)C1)CC2 (stereo not drawn) | i
O=C(CC1CCCCC1)Nc1ccc2c(c1)OCO2 | i
Cc1cccn(CC(=O)c2ccc(-c3ccccc3)cc2)c1=N | i
O=C(CSc1nc2c([nH]c3ccccc32)c(=O)n1-c1ccc(F)cc1)N1CCCCC1 | i
SMILES | ST2 inh
O=C(CN1C(=O)/C(=C/c2ccccc2F)Sc2ccccc21)NC1CCCCCC1 | i
O=C(NC1CC(=O)N(C2Cc3ccccc3C2)C1)c1cn2ccsc2n1 (stereo not drawn) | i
CCOc1cc(/C=C2/C=C(c3ccc(C)cc3)OC2=O)ccc1O | 31%*
O=c1[nH]c(Nc2ccc(Br)cc2)nnc1Cc1ccccc1Cl | i
CCOc1nc2c(c(=O)n(C)c(=O)n2C)n1Cc1ccccc1Cl | 30%*
Cc1sc2nc3c(C(=O)N4CCC(C(N)=O)CC4)cccn3c(=O)c2c1C | i
Cc1ccc(Cn2c(CCNC(=O)Nc3cc(C)cc(C)c3)nc3cccnc32)cc1 | i
Cc1cc(C)cc(OCC(=O)Nc2cccc(NC(=O)c3ccco3)c2)c1 | i
O=S1(=O)CC2N=C(Nc3cc(F)ccc3F)SC2C1 (stereo not drawn) | i
Cc1cc(N2CCCCC2)nc2ccc(NC(=O)CCC(=O)N3CCC(C(N)=O)CC3)cc12 | i
Cc1ccccc1OCc1nc(C#N)c(NCc2ccc(F)cc2)o1 | 34%*
CCn1cnc2cc(NCc3ccccc3OC)ccc21 | i
COCC1=C(C(=O)OC)C(c2ccncc2)C(C#N)=C(N)O1 (stereo not drawn) | i
O=C(NCCCN1CCCC1)C1CCN(c2ccc(-c3cccs3)nn2)CC1 | i
CCC(c1ccccc1)c1nc(-c2ccncc2)no1 (stereo not drawn) | i
c1nc(-c2cc(NC3CCCC3)nc3[nH]ccc23)cc(N2CCOCC2)n1 | 30%*
Cc1cnc(C)c(-c2ccccc2CO)n1 | i
O=C(Nc1ccccc1[N+](=O)[O-])c1cc(I)ccc1Cl | 35%*
CN1CCN(c2cc(N3CCN(CCO)CC3)ccc2[N+](=O)[O-])CC1 | i
COc1ccc(OC)c(CN2CCN(c3ccc(C(C)=O)cc3)CC2)c1 | i
O=C(CSc1nc2c([nH]c3ccccc32)c(=O)n1-c1ccc(Cl)cc1)Nc1nccs1 | 31%*
CC(C)C(Cn1ccnc1)NC(=O)c1ccccc1N1CCOCC1 (stereo not drawn) | i
CCOc1ccc(S(=O)(=O)NCc2nc3cccnc3n2Cc2ccc(F)cc2)cc1 | i
NS(=O)(=O)c1ccc(NC(=O)CSc2nc(-c3ccccc3)c(-c3ccccc3)o2)cc1 | i
